# D1 agonist = human D1 receptor agonism | P21728 | HEK293 T-REx D1 cells, calcium flux, agonist mode | activation, % at 2 µM | 360,000 compounds, 1% hits; further: 0% is about no effect
# Target sequence (P21728 whole entry, looked up): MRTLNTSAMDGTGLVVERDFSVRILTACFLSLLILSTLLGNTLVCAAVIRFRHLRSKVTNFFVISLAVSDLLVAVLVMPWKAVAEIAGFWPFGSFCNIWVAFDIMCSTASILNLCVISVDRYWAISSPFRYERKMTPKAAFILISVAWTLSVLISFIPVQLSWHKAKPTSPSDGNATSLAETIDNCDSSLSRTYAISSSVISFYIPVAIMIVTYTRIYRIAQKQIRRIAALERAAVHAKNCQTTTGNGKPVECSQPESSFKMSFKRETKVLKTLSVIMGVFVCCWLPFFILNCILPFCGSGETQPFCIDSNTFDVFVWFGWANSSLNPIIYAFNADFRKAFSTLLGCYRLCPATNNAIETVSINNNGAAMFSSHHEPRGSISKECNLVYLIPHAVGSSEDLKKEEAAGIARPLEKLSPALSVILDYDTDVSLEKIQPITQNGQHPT
#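 Inducible HEK293 T-REx D1 cells, force-coupled to calcium signalling, were plated at 4000 cells/well with tetracycline and held overnight at 30 C. After no-wash calcium dye loading, compound-evoked calcium rise over 180 s flagged agonists.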
# D1 potentiator = potentiators of human D1 dopamine receptor; HEK293 TREx D1 cells, calcium flux, dopamine EC20 potentiation; potentiation, % at 10 µM; 360,000 compounds, 0.036% hits; AID 504651; in the data active means potentiation above about 30%; further: 0% is about no effect
# TRHR ag = activates the human TRH receptor; 360,000 compounds, 0.18% hits; TRHR cells, calcium flux fluo-8, FDSS agonist mode; P34981; activation, % at 2 µM; further: 0% is about no effect
#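 Read-out: compound-evoked intracellular calcium rise in TRHR cells, fluo-8 dye, kinetic FDSS fluorescence at 1 s/cycle following a 10-cycle baseline. Cells cultured overnight before dye loading (30 min–1.5 h, RT).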
# TRHR PAM = allosterically enhances the human TRH receptor; enhancement, % at 2 µM; TRHR cells, fluo-8 calcium fluorescence, EC20 TRH enhancement; 360,000 compounds, 0.66% hits; in the data active means enhancement above about 30%; further: 0% is about no effect
#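 Enhancer read-out: after compound pinning and an initial kinetic agonist-mode read, an EC20 of TRH (10 nM final) was injected and fluo-8 calcium signal (Ex 480/Em 530) followed at 1 s/cycle for 100 cycles in TRHR-expressing cells.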
# D1 antag = human D1 dopamine receptor antagonism; activity change, negative = inhibition, % at 10 µM; 360,000 compounds, 3.2% hits; HEK293 TREx D1 cells, calcium flux, dopamine EC80; stronger effect = lower value; in the data active means activity change below about -30%; further: on the % scale 0 is the no-effect control and ±100 the full control effect
#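 Using tetracycline-induced force-coupled D1 Hek293 cells and a calcium dye, signals were followed for 180 s after compound, then for 180 s after EC80 dopamine, to detect inhibitors.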
# * = called active by the depositor; . = not tested or not shown; ! = repeats disagree. The list is not random: actives were taken first. Their share in the collection is about 4.7%. Unless noted, no stated cut-off is given here; in the data, active means activation above about 30%; inactive means the rest.
SMILES,D1 agonist,D1 potentiator,TRHR ag,TRHR PAM,D1 antag
O=C(CSc1nccc(-c2cccs2)n1)Nc1ccc(F)c(Cl)c1,2,-7,0,-6,-39*
CC(C)CCNC(=O)C1CCN(Cc2cccc(OCc3ccccc3)c2)CC1,42*,-6,4,-2,-27
Cc1ccc(OCc2nc(-c3ccc(C(=O)N4CCN(c5cc(Cl)ccc5C)CC4)cc3)oc2C)cc1,5,-5,0,-4,-34*
COC(=O)c1nnn(CC(=O)NC(=O)Nc2cccc(C)c2C)c1C(=O)OC,50*!,2,2,1,-5
CCCC1(c2ccccc2)NC(=O)N(CC(=O)Nc2cc(OC)cc(OC)c2)C1=O (stereo unspecified),35*,.,2,-3,7
COc1ccccc1NC(=O)NNC(=O)CCN1CCOCC1,4,0,0,-3,-6
COc1cccc(CN2CCN(Cc3cccc(Oc4ccccc4)c3)CC2)c1OC,4,0,0,31*,-9
CC(C)N1CN=C(Nc2nc3ccccc3o2)NC1,2,0,0,31*,22
C/C(=N\NC(=O)c1cc(Br)ccc1O)c1cccs1,32*,-8,0,0,-12
Cc1c(C)n(Cc2ccc(F)cc2)c2ccc(C(=O)NCCN3CCOCC3)cc12,6,-19,0,-2,-30*
Cc1ccccc1CN1CCC(N2CCC(C(=O)NCC3CCCO3)CC2)CC1 (stereo unspecified),4,2,1,5,-15
CC(=O)Nc1ccc(S(=O)(=O)NNC(=O)c2cccc(Br)c2)cc1,0,-1,0,38*,-3
COc1ccc2ccc(O)c(CN(C)CC(=O)Nc3ccccc3C(F)(F)F)c2c1,1,.,0,4,-2
CCOC(=O)C1CCCN(C2=NC(=O)/C(=C/c3ccc(OC)cc3)S2)C1 (stereo unspecified),0,2,-1,-7,0
CCOC(=O)c1cc(=O)[nH]c2ccccc12,0,-4,1,7,6
CCc1nc(SCC(=O)Nc2ccc3c(c2)OCCO3)c2oc3ccccc3c2n1,2,5,0,2,-34*
CN1C(=O)CSC1=Nc1ccc(Br)cc1,-4,-5,0,1,-7
Cc1ccc(Cl)cc1NC(=O)CSc1nc2c(c(=O)[nH]1)CN(Cc1ccccc1)CC2,10,-3,0,-1,-81*
Cc1cc(NC(=O)c2cc(CC(C)C)on2)no1,-2,4,0,2,12
Fc1ccc(C(NCCc2ccc(Cl)cc2)c2nnc(-c3ccccc3)o2)c(Cl)c1 (stereo unspecified),64*,9,0,6,-16
Cc1cccc(CSc2nc3c(sc4ccccc43)c(=O)n2CCC(=O)NC(C)C)c1,5,-1,0,12,-10
c1ccc(CCn2cnc3ccccc32)cc1,4,5,0,-1,-1
CC(=O)N1CCC(N(Cc2ccco2)C(=O)Nc2ccc(Br)cc2F)CC1,-1,-3,2,41*,6
Fc1ccc(F)c(CNc2ncnc3cc(Cl)ccc23)c1,11,-8,3,-5,-30*
CCc1ccc(NC(=O)[C@H](C)NC(=O)C2CCN(C(=O)[C@@H](N)C(C)C)CC2)cc1,4,0,0,0,-6
SMILES,D1 agonist,D1 potentiator,TRHR ag,TRHR PAM,D1 antag
O=C1C(c2ccc(F)cc2)N(Cc2ccccc2Cl)C(=O)CN1C1CCCCC1 (stereo unspecified),-2,-1,-1,-2,-42*
COc1ccc(C(NC(=O)c2cccc(F)c2)c2ccccc2)cc1 (stereo unspecified),12,-6,0,-1,-31*
COc1ccc(Cn2c(-c3ccc(OC)cc3)nc3c(c(=O)c4ccccc4n3C)c2=O)cc1,15,6,1,-3,3
C#Cc1ccc([C@H]2C=C(C(=O)Nc3ccccc3)O[C@@H](OCc3ccc(CO)cc3)C2)cc1,4,-6,0,2,2
CCCCc1ccc(NC(=O)OC)cc1,82*,-8,0,2,-29
CC(C)Cn1c(-c2ccc(S(=O)(=O)N3CCCC3)cc2)csc1=Nc1ccccc1,0,-3,1,-2,5

# Assay outcomes: PubChem BioAssay, National Center for Advancing Translational Sciences (NCATS)
